Source: the supplement of paper PMC6555819

test system: PPARg:RXRa IVT, anti-PPARg (NR concentration 270 nM, RXRa partner concentration 90 nM); assay: PBM binding z-score (relative to random genomic background probes); higher = stronger binding; sequences stand for … in GC…GCGATTGACAGCGTAGAATGAAGG
Outline: (§1)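 Custom Agilent 4×180K protein-binding microarrays carried double-stranded probes, each with a 34-nt variable region. These regions held direct-repeat seeds, single-nucleotide variants, half-site ablations and random human genomic background sequences. Ligand-free nuclear receptor dimers were incubated on the arrays for 1 h, antibodies against each partner (one per run) detected binding, and scanned fluorescence was regression-normalized. Binding z-scores take the random background probes as reference.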

| Sequence | PBM binding z-score |
| --- | --- |
| TGTCAAAGTTCAAAGGTAATGTAAGTATCCACAC | 4.47 |
| GCTTGTAGATCTAGGTTAAGAAAGACTAAGCTAA | 3.27 |
| TCTAGTTGGTCACGGAGGTCACATACGACGGGTA | 4.21 |
| TGAATGAGGTTAAAGATCAGCGAACGTGGCGTCG | 3.38 |
| TCTTGTACATCAATAGAGGTTAAGAAAGTGCGCT | 1.66 |
| GGAACGCGGGCAAGTTGATAGCAGAGTTTGATGG | -0.448 |
| AGTCAAAGTTCAGGACGAGGTAACGGAAAGCACG | 2.06 |
| ACAGACAGGTGAGAGAAGGTAACTCAGCTGGACG | 0.706 |
| TCATATAGGTAAATGCTAGGGGAAAGTCCGATCT | 2.11 |
| CCTTACGGGTCACTCCAGGTTATTGCATCGGAGT | 3.54 |
| GCAGACAGGAGAAACGCAGGTAACTCAGGGTGGC | -0.859 |
| CCGAGTACGTTATGGGGCATTCAGGCAACGGTGA | 0.0516 |
| TCGAGTAGGCTAGTCGGGGCATTCAGCCAACATA | 0.0917 |
| CCAGACAGGTGAAAGGTAACTCAGTCTGGTACGC | 3.2 |
| CTCGAAAGGTCGGTTGAGGTGAGGATACGGATAA | 1.07 |
| TTACCAAGGTGAAGGTAGTTGATCCCTCTGTAGA | 2.3 |
| CCGACCGGGGCATAAGGTTACCATAAGCCAGCCC | 0.416 |
| CATACAGGGTCAGCTCGGCCAGAGTAGGGACGGC | 2.11 |
| ACTTGTTGGTCAGCTGAGGTCACACACAATTCGG | 2.7 |
| CCTGCTAGGTAATGGTCAGCTAATCTACAGTATG | 0.132 |

| Sequence | PBM binding z-score |
| --- | --- |
| CGTCCAGGGTCATAGGAGGTCAGTGAAGACAGAT | 3.92 |
| CCTTACGGTTCACTCCAGGTTATAGCATCGGAGT | 0.401 |
| AGTCAGAGTTCAGGACGAGGTAACGTAAAGCACG | 0.676 |
| TCAGACAGGCGAAGGTAACTCAGGTACGCAGTCG | -0.431 |
| CGCCCAAGGTCAGAGAGGTCAGTGAATGCCGAGT | 2.94 |
| GCATATAGGTAATACAAAGTGAAAGTCCGATTGT | 2.73 |
| CGAACTAGATCATCCAGGACAGTGAATACATTGA | 1.22 |
| CTACCAAGGTGAACAAGGTGGTTGATTACTATTC | 2.27 |
| ACATACGGGTCAACGAGGTTATAGCACGCGTATA | 4.26 |
| CGTCCAAGGTCAAGGTCAGTAAAAGAGACTCGAA | 4.49 |
| GCGACTGGGGCATCAGCAGGTAACCATAACTTAA | 3.1 |
| ATATGTAGATTAGCTGGGGTCATTCAGACTAGGC | 1.54 |
| ACTAGTTGGTCAGCTGAGGTCCCACACAATTCGG | 1.02 |
| AGAGTGAGGTTATACGTAGATCAGGGAAGAAAGT | 0.769 |
| GCTAGCAGGCCATTTGGGGCACTCAATGACGGGC | 0.8 |
| GCTAGTTGGTCAGGAAAAGGTCACACACCGGTCG | 2.59 |
| CCGACTGGGGCATAAGGTTACCACAAGCCAGCCC | 3.09 |
| ACTAGTTGGTCAGCAGAGGTCACACACAATTCGG | 3.43 |
| TCTTGTAGATCAAAGGTTAAAAAAGCCGAAGCCT | 3.58 |
| CCGACTGGTGCATAAGGTTACCATAAGCCAGCCC | -0.302 |

test system: PPARg DBDmut:RXRa IVT, anti-PPARg (DBD mutation: PPARg1 K132A/R137A, NR concentration 270 nM, RXRa partner concentration 90 nM); assay: as above
Outline: as §1

| Sequence | PBM binding z-score |
| --- | --- |
| TGTCAAAGTTCAAAGGTAATGTAAGTATCCACAC | 1.92 |
| GCTTGTAGATCTAGGTTAAGAAAGACTAAGCTAA | 0.608 |
| TCTAGTTGGTCACGGAGGTCACATACGACGGGTA | 1.22 |
| TGAATGAGGTTAAAGATCAGCGAACGTGGCGTCG | 1.34 |
| TCTTGTACATCAATAGAGGTTAAGAAAGTGCGCT | 1.53 |
| GGAACGCGGGCAAGTTGATAGCAGAGTTTGATGG | -0.461 |
| AGTCAAAGTTCAGGACGAGGTAACGGAAAGCACG | 0.787 |
| ACAGACAGGTGAGAGAAGGTAACTCAGCTGGACG | 0.0985 |
| TCATATAGGTAAATGCTAGGGGAAAGTCCGATCT | 1.09 |
| CCTTACGGGTCACTCCAGGTTATTGCATCGGAGT | 0.677 |
| GCAGACAGGAGAAACGCAGGTAACTCAGGGTGGC | -0.9 |
| CCGAGTACGTTATGGGGCATTCAGGCAACGGTGA | -0.885 |
| TCGAGTAGGCTAGTCGGGGCATTCAGCCAACATA | -1.43 |
| CCAGACAGGTGAAAGGTAACTCAGTCTGGTACGC | 0.403 |
| CTCGAAAGGTCGGTTGAGGTGAGGATACGGATAA | 0.312 |
| TTACCAAGGTGAAGGTAGTTGATCCCTCTGTAGA | -0.207 |
| CCGACCGGGGCATAAGGTTACCATAAGCCAGCCC | -0.828 |
| CATACAGGGTCAGCTCGGCCAGAGTAGGGACGGC | 1.08 |
| ACTTGTTGGTCAGCTGAGGTCACACACAATTCGG | 1.08 |
| CCTGCTAGGTAATGGTCAGCTAATCTACAGTATG | -0.293 |

| Sequence | PBM binding z-score |
| --- | --- |
| CGTCCAGGGTCATAGGAGGTCAGTGAAGACAGAT | 0.473 |
| CCTTACGGTTCACTCCAGGTTATAGCATCGGAGT | 0.147 |
| AGTCAGAGTTCAGGACGAGGTAACGTAAAGCACG | 0.355 |
| TCAGACAGGCGAAGGTAACTCAGGTACGCAGTCG | -0.529 |
| CGCCCAAGGTCAGAGAGGTCAGTGAATGCCGAGT | -0.485 |
| GCATATAGGTAATACAAAGTGAAAGTCCGATTGT | 0.942 |
| CGAACTAGATCATCCAGGACAGTGAATACATTGA | 0.762 |
| CTACCAAGGTGAACAAGGTGGTTGATTACTATTC | 0.24 |
| ACATACGGGTCAACGAGGTTATAGCACGCGTATA | 2.04 |
| CGTCCAAGGTCAAGGTCAGTAAAAGAGACTCGAA | 0.553 |
| GCGACTGGGGCATCAGCAGGTAACCATAACTTAA | -0.465 |
| ATATGTAGATTAGCTGGGGTCATTCAGACTAGGC | 1.36 |
| ACTAGTTGGTCAGCTGAGGTCCCACACAATTCGG | -0.38 |
| AGAGTGAGGTTATACGTAGATCAGGGAAGAAAGT | 1.06 |
| GCTAGCAGGCCATTTGGGGCACTCAATGACGGGC | -0.58 |
| GCTAGTTGGTCAGGAAAAGGTCACACACCGGTCG | -0.101 |
| CCGACTGGGGCATAAGGTTACCACAAGCCAGCCC | -1.04 |
| ACTAGTTGGTCAGCAGAGGTCACACACAATTCGG | 1.09 |
| TCTTGTAGATCAAAGGTTAAAAAAGCCGAAGCCT | 0.744 |
| CCGACTGGTGCATAAGGTTACCATAAGCCAGCCC | -0.529 |
